Experimental findings from PubChem BioAssay AID602393 (Broad Institute, 2012) are described below.

The structures appear in SMILES notation. About 7,000 (2%) of roughly 350,000 compounds were called active. This is one part of a sample in which actives are shown more often than they occur. Rule as the data show it: active = activation above about 40%; inconclusive = no clear call, values can overlap the other calls; inactive = below that.

A short description of this assay: raisers of Bmi1 knock-in reporter signal – mouse ES cells, Bmi1 luciferase knock-in, single point, esBAF inhibitor project, primary screen (AID 602393).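 Also: 0% = median of the plate's neutral control wells and 100% = double that signal; a rise in the Bmi1 reporter signal indicates esBAF inhibition.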 Conditions: 24 h, at 12.5 µM, stronger effect = higher value, 100% = twice the neutral-well signal.
On to `CC(=O)c1c(C)[nH]c(C(=O)COC(=O)CCOc2ccc(C)cc2)c1C`, for which the reporter increase was -8.22% (inactive).

Turning to `Cc1noc(C)c1S(=O)(=O)Nc1ccc2c(c1)C(=O)N([C@H](C)CO)C[C@H](C)[C@H](CN(C)S(=O)(=O)c1cn(C)cn1)OCCCC[C@@H](C)O2`, the reporter increase is -2.07% (inactive).

Consider `C[C@@H]1CN([C@H](C)CO)C(=O)c2cc(NS(=O)(=O)c3ccc(Cl)cc3)ccc2O[C@@H]1CN(C)CC1CCCCC1`, for which the reporter increase is 5.96% (inactive).

Regarding `CCOC(=O)C1=C(c2ccccc2)O/C(=C(/C(=O)OC)C(F)(F)F)S1`, the reporter increase is -7.41% (inactive).

In the case of `CCCN(C)C[C@H]1OCCCC[C@@H](C)Oc2ccc(NC(=O)CCC(F)(F)F)cc2C(=O)N([C@H](C)CO)C[C@H]1C`, the reporter increase is 3.13% (inactive).

For the compound `CSc1ncc(C(=O)NCCCc2ccccc2)c(C)n1`, the reporter increase is 5.19% (inactive).

Regarding `CCC(=O)N1C[C@H](C)[C@H](OC)CN(C)C(=O)c2ccc(NC(=O)c3cnccn3)cc2OC[C@@H]1C`, the reporter increase was -10.3% (inactive).

`CCOc1ccccc1/C=N/Nc1nc2ccccc2o1`: the reporter increase is 25.5% (inactive).

Turning to `CCn1c(=N)n(CC(=O)c2cccc(OC)c2)c2ccccc21`, the reporter increase was 64.8% (active).

As to `c1ccc(CCc2ccccn2)cc1`, the reporter increase was 16.6% (inactive).

For `COc1cccc(-c2cnc3c(c2)C(=O)N([C@H](C)CO)C[C@H](C)[C@H](CN(C)C(=O)NC(C)C)O3)c1`, the reporter increase is -3.06% (inactive).

For the compound `C[C@H](CO)N1C[C@H](C)[C@@H](CN(C)Cc2ccccc2)OCCCC[C@H](C)Oc2ccc(NC(=O)Cc3ccccc3)cc2C1=O`, the reporter increase was 1.95% (inactive).

Turning to `O=C1/C(=C/c2cccs2)CCc2ccccc21`, the reporter increase was 56.4% (active).

In the case of `COc1ccc(OC)c(NC(=O)Cc2cccs2)c1`, the reporter increase is 0.423% (inactive).

For the compound `COCc1nc2ccccc2n1Cc1ccccc1Br`, the reporter increase was -3.15% (inactive).

Regarding `Cc1cccc(CSc2nnc(C)c(=O)n2N)c1`, the reporter increase was -7.26% (inactive).

With `COc1ccc(-c2cc(C(=O)NCCCN3CCOCC3)no2)cc1`, the reporter increase was -13.5% (inactive).

As for `Cc1ccc(-c2noc(CNC(=O)c3ccoc3C)n2)cc1`, the reporter increase was 1.49% (inactive).

Turning to `COc1ccc(-c2csc(Nc3cccc(C)n3)n2)cc1OC`, the reporter increase was 86.6% (active).

For the compound `CCCN1C[C@@H](C)[C@H](OC)CN(C)C(=O)c2ccc(NC(=O)C3CCOCC3)cc2OC[C@@H]1C`, the reporter increase is -4.1% (inactive).

Take `CCCCSc1nnc(-c2ccc(C)cc2)o1`: the reporter increase is 17.9% (inactive).

As for `CN1C(=O)c2cc(NC(=O)Nc3ccccc3F)ccc2OC[C@H]2O[C@@H](CC(=O)Nc3cccc(Cl)c3)CC[C@@H]21`, the reporter increase was 20.4% (inactive).

Consider `COc1ccccc1S(=O)(=O)N1CC[C@H]2[C@@H](CO)N(C)c3ccc(C#Cc4ccccc4)cc3[C@H]21`, for which the reporter increase is -3.04% (inactive).

As for `CO[C@@H]1CN(C)C(=O)c2cc(NS(=O)(=O)CC(F)(F)F)ccc2OC[C@H](C)N(Cc2ccccn2)C[C@@H]1C`, the reporter increase was 0.135% (inactive).

Take `O=C(Nc1ccc(Sc2ccc(Br)cc2)cc1)c1ccco1`: the reporter increase is 30.7% (inactive).

In the case of `C[C@H]1CN([C@@H](C)CO)S(=O)(=O)c2ccc(-c3ccncc3)cc2O[C@@H]1CN(C)C(=O)CC1CC1`, the reporter increase is -3.03% (inactive).

As to `CC(C)c1ccc(S(=O)(=O)NC2CCCC2)cc1`, the reporter increase was 1.91% (inactive).

As to `CO[C@@H](CN(C)S(=O)(=O)c1ccc(F)cc1)[C@H](C)CN(C(=O)Nc1ccccc1F)[C@@H](C)CO`, the reporter increase is 7.4% (inactive).

For the compound `CC(C)=C1SC(N2CCN(c3cccc(C)c3)CC2)=NC1=O`, the reporter increase was -1.1% (inactive).

For `Cc1cc(C)c(C)c(S(=O)(=O)N2CCN(C(=O)c3ccc4c(=O)n5c(nc4c3)CCC5)CC2)c1C`, the reporter increase is -1.07% (inactive).

`Cc1noc(C)c1S(=O)(=O)Nc1ccc2c(c1)CC(=O)N([C@@H](C)CO)C[C@@H](C)[C@H](CN(C)S(=O)(=O)c1cccs1)O2`: the reporter increase was -4.75% (inactive).

In the case of `C#CCSc1nnc(-c2sc3ccccc3c2Cl)o1`, the reporter increase is 51% (active).

For the compound `O=C(Nc1cccc(F)c1)NC1CCCc2ccccc21` (stereo not drawn), the reporter increase is -6.65% (inactive).

In the case of `C[C@@H]1CN([C@@H](C)CO)C(=O)Cc2cc(NS(=O)(=O)c3cccs3)ccc2O[C@H]1CN(C)S(=O)(=O)c1ccc(F)cc1`, the reporter increase was -3.47% (inactive).

For the compound `CC(=O)c1ccc(Nc2nc(C(N)c3ccccc3)cs2)cc1` (stereo not drawn), the reporter increase was 20.6% (inactive).

As for `CN(Cc1nc2ccccc2s1)C(=O)c1ccc(F)cc1`, the reporter increase is 8.62% (inactive).

As to `COc1ccc(C2=NN(C(=O)c3ccccc3C(=O)O)C(c3ccccc3O)C2)cc1` (stereo not drawn), the reporter increase was 74.8% (active).

For `COCC(=O)Nc1ccc2c(c1)C(=O)N(C)C[C@@H](OC)[C@H](C)CN(C(=O)c1ccccn1)[C@@H](C)CO2`, the reporter increase is 4.23% (inactive).

On to `CCOC(=O)c1c(N)nn(C(=O)c2ccccc2)c1-c1ccccc1`, for which the reporter increase is -1.4% (inactive).

As for `C[C@@H](NC(=O)[C@H]1[C@H](CO)[C@H]2Cn3c(cccc3=O)[C@H]2N1C(=O)C1CC1)c1ccccc1`, the reporter increase was 2.89% (inactive).

Consider `O=c1cc(-c2ccccc2)[nH]c2cc(F)ccc12`, for which the reporter increase was 7.27% (inactive).

In the case of `CCCNC(=O)C[C@H]1CC[C@H]2[C@H](COc3ccc(NC(=O)CC)cc3C(=O)N2C)O1`, the reporter increase is 2.93% (inactive).

For the compound `CCOc1ccc(NC(=O)C/C(C)=N/NC(=O)Cc2cccs2)cc1`, the reporter increase is -1.12% (inactive).

Turning to `FC(F)(F)c1ccnc(Oc2ccc(C3=NCCS3)cc2)c1`, the reporter increase was 45.6% (active).

On to `COc1cc(Cl)ccc1OCc1cc(C(=O)N2CC[C@@H]3CCCC[C@H]3C2)no1`, for which the reporter increase is 52.6% (active).

Take `CCOC(=O)N1CCN(S(=O)(=O)c2ccc(OC)cc2)CC1`: the reporter increase was -4.19% (inactive).

Regarding `O=C(C[C@@H]1CC[C@H](NC(=O)Nc2cc(F)ccc2F)[C@H](CO)O1)NCc1ccncn1`, the reporter increase was 4.9% (inactive).

Take `Cc1ccc(C(=O)NC(=S)Nc2ccccc2C)cc1`: the reporter increase is 69.2% (active).
